Experimental findings from PubChem BioAssay AID778 (Sanford-Burnham Center for Chemical Genomics, 2007) are described below.

Molecules are shown by their SMILES. The whole screen tested about 96,000 compounds, of which about 20,000 (21%) were called active. Only a sample is shown. Unmarked numbers belong to inactive results.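 The calls were made as follows: active = CYP2C19 inhibition above a set limit at 5 µM in the primary screen (cut at about 50% in these data); inactive = the rest.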

The target of this test is Cytochrome P450 2C19 (Homo sapiens) (UniProt P33261). Kind of test: blockers of cytochrome P450 2C19 activity – biochemical, luminescence, ADME assay, primary screen (AID 778).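 Also: plate controls were negative control wells for no effect and 2.5 mM tranylcypromine positive control for full effect.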 The settings on record: CYP2C19 Supersomes, luciferin-H EGE luminescence, 30 min; at 5 µM; hits give high values.
Sequence of Cytochrome P450 2C19 (Homo sapiens) (P33261 whole entry, looked up): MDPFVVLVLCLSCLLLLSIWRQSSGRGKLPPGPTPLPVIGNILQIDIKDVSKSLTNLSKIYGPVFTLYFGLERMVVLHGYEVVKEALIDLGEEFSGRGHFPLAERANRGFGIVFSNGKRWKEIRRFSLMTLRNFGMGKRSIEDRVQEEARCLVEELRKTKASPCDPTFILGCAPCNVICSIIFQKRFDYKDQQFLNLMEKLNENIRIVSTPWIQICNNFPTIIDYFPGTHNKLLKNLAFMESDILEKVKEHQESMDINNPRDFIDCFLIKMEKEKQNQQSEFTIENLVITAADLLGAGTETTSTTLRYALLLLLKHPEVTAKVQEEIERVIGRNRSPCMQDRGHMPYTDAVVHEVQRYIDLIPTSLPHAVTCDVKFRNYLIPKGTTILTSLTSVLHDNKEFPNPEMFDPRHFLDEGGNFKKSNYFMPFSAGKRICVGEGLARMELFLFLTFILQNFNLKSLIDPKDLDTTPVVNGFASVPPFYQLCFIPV
In the case of `CC(C)C(=O)Nc1cccc(C(=O)Nc2ccc3c(c2)OCO3)c1`, the inhibition is 30.7%.
On to `O=C(NCCCNCc1ccccc1)c1ccc(/C=N/O)nc1`, for which the inhibition was -13.4%.
Under `Oc1ccccc1CNc1ncc(Br)cc1Br` stands 39.4%; under `COc1cc2[nH]c(=S)n(CCN3CCCCC3C)c(=O)c2cc1OC` (stereo unspecified), -5.5%; under `CCCCNC(=O)OC(C)CNC(=O)OC` (stereo unspecified), 2.3%.
Turning to `COC(=O)COc1ccc(S(=O)(=O)Nc2ccc(NC(C)=O)cc2)cc1`, the inhibition is 69.1% (active).
Then `Cc1ccsc1C(=O)OCC(=O)c1cc2ccccc2o1`, with 44.1%.
As for `COC(=O)c1sc2ncccc2c1OCc1ccc(Cl)cc1Cl`, the inhibition was -1.5%.
For `CCc1ccc(N(CC)c2ncnc3nc[nH]c23)cc1`, the inhibition was 14.9%.
On to `Cc1nc2ccc(S(=O)(=O)NCC(=O)NCCN3CCCCC3C)cc2s1` (stereo unspecified), for which the inhibition was 5.2%.
`Cc1ccccc1NC(=O)NCc1ccco1`: the inhibition was -11.9%.
Turning to `Cc1nc(N2CCCC2C(=O)O)c2oc3ccccc3c2n1` (stereo unspecified), the inhibition was 2.4%.
Then `CC(C)(C)NC(=O)Cn1nnc(-c2ccccc2Cl)n1`, with 45%; and `COC(=O)c1ccc(C2CC(=O)Nc3cc(OC)c(OC)cc32)cc1` (stereo unspecified), with 36.1%.
On to `CCC1SC2=NCCN2C1(O)c1ccc(Cl)cc1` (stereo unspecified), for which the inhibition was 94.6% (active).
`COC(=O)[C@H](Cc1ccccc1)NC(=O)N1CC(C)OC(C)C1` (stereo partly specified): the inhibition was 8.3%.
Regarding `COc1cccc(CNc2nc3nc4c(c(=O)n3[nH]2)CCC4)c1`, the inhibition is -17.3%.
In the case of `CCN(CC)CC(=O)Nc1nn(-c2ccccc2)nc1C(N)=O`, the inhibition was -19.9%.
Consider `Cc1cccc(NC(=O)c2ccc(OCC(=O)NCc3ccccc3)cc2)c1C`, for which the inhibition was -8%.
Then `CC1Cc2ccccc2N1CC(=O)Nc1ccc2c(c1)OC(F)(F)O2` (stereo unspecified), with 97.3% (active).
Regarding `O=C(/C=C/Nc1ccccc1OC(F)(F)F)C(F)(F)F`, the inhibition is 18%.
Under `c1cnc(NC2C3CC4CC(C3)CC2C4)nc1` (stereo unspecified) stands 26%.
As to `FC(F)(F)c1cccc(-c2cc3ccccc3nc2N2CCCC2)c1`, the inhibition is 16.1%.
`COc1ccccc1N=C(C)C1=C(O)COC1=O`: the inhibition was 27.5%.
For `COc1ccc(NC(=O)CCNC(=O)Cn2ccc3ccccc3c2=O)c(OC)c1`, the inhibition was -2.7%.
`COc1ccccc1NC1=NC(c2ccc(Cl)cc2)N=C(N)N1` (stereo unspecified): the inhibition was 92.6% (active).
Turning to `O=C(c1ccc(CN2CCOCC2)cc1)N1CCN(c2ccccc2F)CC1`, the inhibition was 9.5%.
As to `CCc1nnc(NS(=O)(=O)c2ccc(N=Cc3c(C)[nH]n(-c4ccc(C)cc4)c3=O)cc2)s1`, the inhibition was -2.3%.
Then `COc1ccccc1-c1nnc(SCC(=O)N2CC(C)CC(C)C2)o1` (stereo unspecified), with 49.2%; and `O=C(Nc1ccccc1)c1cccnc1Nc1ccccc1`, with 2.2%.
Under `Cc1cc(C)c(C#N)c(SCc2ccccc2C(=O)O)n1` stands -6%; under `O=C(Nc1ccccc1)N(Cc1cccnc1)Cc1ccco1`, 76.4% (active); under `O=c1c2ccccc2nc(CSc2nnnn2-c2ccccc2)n1-c1ccccc1`, -5.9%.
For `Cc1ccc(-c2nnc(SC(C)C#N)n2N)cc1` (stereo unspecified), the inhibition is 9%.
Regarding `Nn1cnnc1N/N=C/c1cc([N+](=O)[O-])c(Cl)cc1Cl`, the inhibition is 15.9%.
As for `COc1cccc(-c2nnc(SCCOc3ccc4c(C)cc(=O)oc4c3)o2)c1`, the inhibition was -15.6%.
Regarding `O=C(CSc1nnc(-c2ccccc2)o1)N1CCOCC1`, the inhibition was -12.3%.
For the molecule `COc1ccc(Cl)cc1S(=O)(=O)Nc1cccc(C(=O)O)c1`, the inhibition was 13.4%.
With `C[C@@H](Nc1nc(-c2ccccc2)nc2c1oc1ccccc12)C(=O)O`, the inhibition is 1.5%.
`COc1ccc(-c2cc(C(F)(F)F)n3nc(C(=O)N4CCOCC4)c(Cl)c3n2)cc1`: the inhibition is -7.1%.
With `C/C(=N\NS(=O)(=O)c1cccc([N+](=O)[O-])c1)c1cc2ccccc2o1`, the inhibition is 8.6%.
`O=Cc1c(N2CCN(c3cccc(Cl)c3)CC2)nc2ccccn2c1=O`: the inhibition was 99.4% (active).
Under `O=S(=O)(NCCNS(=O)(=O)c1ccccc1)c1ccccc1` stands 89% (active).
`COc1ccc(N=Cc2c(O)[nH]c3ccccc23)cc1OC`: the inhibition was 32.9%.
`COc1ccccc1N1CCN(C(=O)c2cc3c(-c4ccc(Cl)cc4)nn(C)c3s2)CC1`: the inhibition was 74.1% (active).
Under `CC(=O)Nc1ccccc1OC(=O)N1CCOCC1` stands 0.3%.
`N#Cc1c2c(c(N3CCN(CCO)CC3)n3c1nc1ccccc13)CCCC2`: the inhibition was 34.5%.
As to `CCOC(=O)c1c(NC(=O)CCC(=O)NCc2ccco2)sc2c1CCCC2`, the inhibition is 10.1%.
Consider `Cc1nnc(SCC(=O)N2CCc3ccccc3C2)s1`, for which the inhibition is 42.5%.
Consider `CN(CCc1ccccn1)S(=O)(=O)c1ccc2c3c(cccc13)C(=O)N2`, for which the inhibition was 93.6% (active).
As for `CS(=O)(=O)N(CC(=O)N1CCN(Cc2ccccc2)CC1)c1ccc2c(c1)OCCO2`, the inhibition is 17.4%.
On to `CCNc1nc(NCC)nc(N(C)n2cnnc2)n1`, for which the inhibition is -6%.
For `O=C(NC1CCCC1)c1ccc(Br)s1`, the inhibition is 71.3% (active).
Under `COc1ccc2c(c1OC)C(=O)OC2c1c(O)nc(SC)n(-c2ccccc2)c1=O` (stereo unspecified) stands -15.5%; under `COc1ccc(C(=O)NCc2cn3ccccc3n2)cc1`, 1.2%; under `O=C(c1ccco1)N(Cc1nc2ccccc2c(=O)[nH]1)C1CCCC1`, 7.2%.
Under `CC(=O)c1ccc(OCCN2CCOCC2)cc1` stands 2.4%.
Turning to `COc1ccccc1N1CCN(C(=O)c2cc(-c3ccc(Br)cc3)on2)CC1`, the inhibition is -2.9%.
As for `CCSc1nnc(-c2cc3c(s2)-c2ccccc2CC3)o1`, the inhibition is -5.2%.
In the case of `Cn1c(=O)c2c(nc(SCC(=O)Nc3ccccc3N3CCCCC3)n2C)n(C)c1=O`, the inhibition was 86.6% (active).
In the case of `CCOc1ccc(C(CC(=O)O)NC(=O)COc2ccccc2)cc1` (stereo unspecified), the inhibition was -2.9%.

The inhibition is the relative decrease from the control value, in per cent.
